# Compounds with a hit are over-represented: about 4% of the library has one in this group of screens.
# Arbovirus anti: antivirals against arbovirus infection, primary screen, cell-based, full library, 10K replicate subset; arbovirus infection cell-based antiviral screen; inhibition, % at 10 µM; 200,000 compounds, 0.37% hits; in the data active = inhibition above about 30%
# Measles CPE: compounds protecting cells from measles virus cytopathic effect, primary screen, measles RdRp inhibitor project, single point, MLSMR library, absorbance. Measles virus-infected cells, CPE protection. protection (pct of control), % at 4 µM. 140,000 compounds, 1.5% hits. AID 841, 2007; in the data active = protection mostly above about 24%, no sharp cut-off; inactive = mostly below about 26%
# KCC2 mod: KCC2 cotransporter modulators, thallium flux, primary screen, cell-based, HEK293 KCC2, FluoZin-2 fluorescence, MLSMR; Solute carrier family 12 member 5 (Homo sapiens), Q9H2X9; KCC2 cells, thallium flux FluoZin-2 fluorescence; B-score of Tl+ flux slope (higher = more flux/activation; lower = inhibition) at 10 µM; 190,000 compounds, 2.2% hits; AID 1456, 2008;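 active = thallium flux slope and its plate-corrected score both differing from the plate sample mean at a set confidence after two filtering rounds, in either direction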;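 note: slope of fluorescence scaled to starting intensity during 10 to 20 s after thallium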
# HSV augment: enhancers of HSV replication in host cells, fold increase, host cell viability; HSV replication augmentation in cells; maximum fold increase; 220,000 compounds, 0.005% hits; in the data active = maximum fold increase above about 1.5; tested in PC3 cells
# ROMK mod: ROMK potassium channel modulators, primary screen, cell-based, thallium flux, MLSMR library; ATP-sensitive inward rectifier potassium channel 1 (Homo sapiens), P48048; Tet-inducible ROMK, thallium flux fluorescence; actives lie on both sides; B-score at 10 µM; 130,000 compounds, 2% hits;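 active = signal ratio slope over the read window, or its plate-corrected B-score, at least 3 SD from the plate mean, either direction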;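 note: B-score of the F/F0 ratio slope over 7 to 12 s after thallium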
# Target sequence (P48048 whole entry, looked up): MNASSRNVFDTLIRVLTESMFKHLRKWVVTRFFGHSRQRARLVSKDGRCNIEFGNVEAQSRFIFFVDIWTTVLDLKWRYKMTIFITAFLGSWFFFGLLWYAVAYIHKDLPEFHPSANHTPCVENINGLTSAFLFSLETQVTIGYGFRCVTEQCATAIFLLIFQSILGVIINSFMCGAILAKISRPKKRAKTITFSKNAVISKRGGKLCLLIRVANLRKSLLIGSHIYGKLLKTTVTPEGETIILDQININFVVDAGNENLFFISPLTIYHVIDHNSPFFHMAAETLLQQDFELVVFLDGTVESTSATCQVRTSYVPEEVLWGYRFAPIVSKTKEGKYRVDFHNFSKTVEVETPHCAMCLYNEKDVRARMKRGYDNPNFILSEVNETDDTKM
# An asterisk follows results filed as active; i = inactive; . = no result shown.
SMILES,Arbovirus anti,Measles CPE,KCC2 mod,HSV augment,ROMK mod
O=C(Nc1ccccc1)c1sccc1Oc1ccc([N+](=O)[O-])cc1F,0,.,.,i,-0.34
CC(=O)c1ccc(S(=O)(=O)N2CCCCC2C(=O)O)cc1 (centres undefined),10,.,0.54,i,0.043
COC(C[C@@H]1O[C@H]1C(=O)COCc1ccccc1)OC,.,.,.,i,.
CCNC(=S)N/N=C(\C)c1ccc(Cl)s1,-11,4,19*,i,.
CC(=O)Nc1ccc2nc(CN3CCN(Cc4ccc(F)cc4)C(CCO)C3)ccc2c1 (centres undefined),3,.,.,i,0.053
Cc1ccccc1C(=O)NC(=S)NCCc1ccccc1,4,5,8.3*,i,-1.7
COCCN(C(=O)Cc1cccs1)C(C(=O)NCc1ccc(OC)cc1)c1ccc(OC)cc1 (centres undefined),4,40*,0.0068,i,.
O=C(NC1CCS(=O)(=O)C1)c1cc(-c2ccccc2)nc2ccccc12 (centres undefined),12,.,0.58,i,-0.21
O=c1cc(N2CCCCC2)c(-c2ccccc2)nn1Cc1ccccc1,-20,.,-0.69,i,-3.1*
O=C(Nc1cccc(F)c1)c1cccnc1N1CCOCC1,-2,24*,0.93,i,-0.12
COC(=O)C1=C(C(=O)OC)[C@@H]2N(C)c3ccccc3[C@@]23C[C@@H](CO)N(C(=O)C2CCC2)C3=N1,.,.,.,i,.
Cc1ccc(S(=O)(=O)Cc2ccc(C(=O)OCc3ccccc3)cc2)cc1,0,18*,.,i,-0.43
Cc1ccccc1SCC(=O)OCC(=O)Nc1sccc1C(N)=O,3,46*,-1.8,i,.
CSc1nc(N(C)CCO)c2sc3nc(-c4ccco4)c4c(c3c2n1)CCC4,-7,5,0.47,i,.
O=C(Oc1ccccc1C(=O)Nc1ccccc1)c1ccc(Br)c([N+](=O)[O-])c1,8,8,0.62,i,.
Cc1ccsc1/C=N/NC(=O)CC(=O)NCC(C)C,-3,.,-0.32,i,-0.014
COC(=O)c1sccc1NC(=O)CC1C(=O)NCCN1C(=O)c1ccc(F)cc1 (centres undefined),.,.,0.5,i,0.078
O=c1c2cc(N3CCOCC3)ccc2[nH]c(=S)n1CCCN1CCCCCC1,1,5,0.43,i,-0.85
COc1ccc(-c2nnc(-c3cc(OC)c(OC)c(OC)c3)o2)cc1OC,38*,18,-0.23,i,0.57
CC(C)c1cc(C(F)(F)F)n2nc(C(=O)Nc3ccc4c(c3)OCO4)cc2n1,31*,3,-0.72,i,.
O=C(c1cnn(C(=O)c2cccc(S(=O)(=O)N3CCOCC3)c2)c1)c1ccccc1O,7,.,-2.3,i,-0.28
O=C(C1CC1)N1CCc2sccc2C1c1ccc(Cl)cc1 (centres undefined),.,.,-2.2,i,.
O=C(C1CCCCC1)N1CCN(c2ccnc3cc(Cl)ccc23)CC1,.,.,-1.3,i,-0.35
O=c1c(-c2ccnn2-c2ccc(F)cc2)cnc2n1CCS2,3,11,1.3,i,-0.53
Cc1ccc(Cl)cc1N1CCN(c2cccc[n+]2C)CC1,10,16,0.86,i,-0.55
SMILES,Arbovirus anti,Measles CPE,KCC2 mod,HSV augment,ROMK mod
O=C(CN1C(=O)c2ccccc2C1=O)Nc1sc2c(c1C(=O)NCc1ccco1)CCCC2,13,62*,0.48,i,.
O=[N+]([O-])c1ccc(/C=N/NC(=S)Nc2ccccc2F)o1,-1,6,28*,i,.
O=C(CSCc1ccccc1)N1CCN(Cc2ccc3c(c2)OCO3)CC1,-13,6,0.018,i,-2.9*
CC(=O)/C(=N/Nc1cccc(Cl)c1)Sc1nnc(C(O)c2ccccc2)n1-c1ccccc1 (centres undefined),47*,1,-0.15,i,.
CCOc1ccc(S(=O)(=O)Nc2cccc(C(=O)N3CCN(c4ccc(OC)cc4)CC3)c2)cc1,-2,84*,0.0071,i,.
O=C(c1coc(=O)c(Br)c1)N1CCCc2ccccc21,32*,9,.,i,-0.79
CCNC(=O)COc1ccc(-c2ccccc2)cc1,-9,62*,0.57,i,-0.029
O=C(O)CSc1ncnc2c1oc1ccccc12,-2,27*,-0.6,i,.
O=C(CN1CCN(Cc2cccc(Cl)c2)C1=O)NCc1ccccn1,7,34*,-0.49,i,.
O=C(NCC(=O)N1CCN(S(=O)(=O)/C=C/c2ccccc2)CC1)c1ccc(Cl)cc1,.,.,0.48,i,.
Cc1ccc2nc(N3C(=O)C(O)=C(C(=O)c4cc5ccccc5o4)C3c3cccs3)sc2c1 (centres undefined),32*,7,.,.,.
COc1ccc(C(=O)NN/C(C)=C/C(=O)C(F)(F)C(F)(F)C(F)(F)F)cc1,85*,5,1.4,i,1.1
Cc1ccc(C)c(S(=O)(=O)N2CCN(C(C)C(=O)Nc3ccccc3-c3ccccc3)CC2)c1 (centres undefined),32*,8,-0.75,i,0.2
Cc1noc(C)c1C(=O)OCC(=O)C12CC3CC(CC(C3)C1)C2,3,.,0.13,i,-0.97
Cc1ccc(NC(=O)CSc2ncc3ccccn23)cc1,-1,.,-0.16,i,-0.61
CCNc1nc(NC(C)C)nc(N(n2cnnc2)S(=O)(=O)c2ccc(C)cc2)n1,-5,14,0.055,i,0.42
CN(CCOC(=O)c1ccc2c(c1)OCCO2)C(C)(C)C,1,88*,0.24,i,-0.025
C/C(=N\NC(=O)C1CC1(C)c1ccccc1)c1ccco1 (centres undefined),-1,71*,-2.2,i,-0.079
CCn1c(CNC(=O)c2cccs2)nnc1SCC(=O)Nc1cc(Cl)ccc1C,3,25,-0.69,i,.
C=C(C)CNC(=S)N/N=C(\C)c1ccc(Cl)s1,-3,7,13*,i,.
Cc1ccc(-c2nnc(CSc3nc(C(C)C)nc4sc(C)c(C)c34)o2)cc1,-8,7,9.1*,i,-0.89
CCN1CCN(C(=O)C2(NC(=O)Nc3ccccc3Cl)CCCCC2)CC1,6,49*,0.78,i,.
O=C1NC(=S)S/C1=C\c1ccc(SCc2ccccc2)o1,-2,18,29*,i,1.2
Cc1ccc(/C=C/c2nc3ccccc3c(=O)n2CCc2ccccc2)cc1,-5,61*,-0.92,i,.
CCN(CC)Cc1c(O)c(Cl)cc2c3c(c(=O)oc12)CCCC3,19,21,0.65,i,.
SMILES,Arbovirus anti,Measles CPE,KCC2 mod,HSV augment,ROMK mod
COc1ccc(N(CC(=O)Nc2ccc(C(N)=O)cc2)S(=O)(=O)c2ccc(C)c([N+](=O)[O-])c2)cc1,-2,.,-1.1,i,0.019
O=c1oc(-c2ccccc2)nc2sc3c(c12)CCC3,16,18,0.013,i,-0.01
COc1cc(OC)cc(C(=O)N(Cc2cc3cc(C)ccc3[nH]c2=O)C(C)C)c1,3,44*,.,i,-0.78
O=C(Nc1cccc(Cl)c1)c1cc(F)cc2c1OCOC2,.,.,.,i,.
COc1cccc(CNC(=O)CCC2CCCN(C(=O)CCn3cncn3)C2)c1 (centres undefined),2,.,-0.057,i,1.9
CCC1(C(=O)OC)NC(c2ccco2)C2C(=O)N(c3ccccc3)C(=O)C21 (centres undefined),10,78*,0.65,i,.
